“And” between values parts separate entries of the source, which are not always exact repeats. Equal entries are not always repeated. About 64,000 (15%) of roughly 420,000 compounds were called active. Inconclusive results (about 27%) are left out. Not all results are given here. Values without a mark were called inactive. Calls come from the whole dose curve; as a rule, active = well fitted inhibition curve with a large enough effect; inconclusive = small, poorly fitted or top-dose-only effect; inactive = flat fitted curve, though single readings scatter.
assay: qHTS for Inhibitors of human tyrosyl-DNA phosphodiesterase 1 (TDP1): qHTS in cells in absence of CPT; settings: DT40 Tdp1-/- hTDP1 cells, no CPT, ATP luminescence, 48 h; activity change, negative = growth inhibition: at 46.2 µM (top of the series); note: nearly all actives have a fitted effect of over 55% in size
In short: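 Readout: luminescence from CellTiter-Glo after 30 min in the dark at RT. Cells: DT40 Tdp1-/- with stable hTDP1, 400/well. Exposure: compounds alone, ≥48 hr, 37 °C.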
% is set by controls: 0 for no effect and ±100 for the full control effect; potency is the fitted concentration of half-maximal effect.

| SMILES | activity change, negative = growth inhibition [%] | Potency |
| --- | --- | --- |
| O=C(CSc1nnc(-c2ccc([N+](=O)[O-])cc2)o1)Nc1ccccn1 | -7.37 | – |
| COc1ccc(CN2CCc3nc(Nc4ccccc4)ncc3C2)c(OC)c1OC | – | 20.6 µM (active) |
| Cc1cc(C)c(C)c(S(=O)(=O)Nc2ccc(O)cc2)c1C | – | 11.6 µM (active) |
| O=C(CSCc1ccc(Cl)cc1)N1CCCCC1 | – | 16.4 µM (active) |
| O=C1CCCC(O)=C1N=Nc1ccc2ncsc2c1 | -12.3 | – |
| Cc1cccc(CC2(O)C(=O)Nc3ccccc32)n1 (stereo unspecified) | -14.3 | – |
| Cc1cc(C)c2c(c1)cc(C)c1nnc(SCC(=O)Nc3cc(C)on3)n12 | – | 11.6 µM (active) |
| Cc1ccccc1NC(=O)Cc1nc(COC(=O)c2ccc(C(F)(F)F)cc2)cs1 | -18.3 | – |
| COC(=O)CSc1nc(C)c2ccc(OC)cc2n1 | -3.51 | – |
| COC(=O)CCNC(=O)c1ccc2[nH]c(C)c(C)c2c1 | -9.72 | – |
| Cc1ccc(S(=O)(=O)N(C)c2ccc(OCC(=O)NC3=NCCS3)cc2)cc1 | 1.46 | – |
| CCOc1ccccc1C1C(C(=O)OC)=CN(C)C=C1C(=O)OC | -4.81 | – |
| Cc1ccc(-c2nnc(Nc3cccc(Br)c3)c3ccccc23)cc1S(=O)(=O)NCC1CCCO1 (stereo unspecified) | – | 11.6 µM (active) |
| O=C(c1ccc2c(c1)OCO2)N1CCNc2ccccc2C1 | -12.9 | – |
| C[C@@H]1CN([C@@H](C)CO)C(=O)c2cc(Br)cnc2O[C@@H]1CN(C)C(=O)C1CCCCC1 | -14.5 | – |
| COc1ccc(NC(=O)C(CC(C)C)NC(=O)C2CCC(C)CC2)cc1 (stereo unspecified) | -27.2 | – |
| Cc1cccc(NC(=O)CSc2nnc(NC(=O)CN3CCOCC3)s2)c1 | -27.8 | – |
| COc1ccc(-c2nc3cnc(OC)nc3n(Cc3ccc(F)cc3)c2=O)cc1 | -15 | – |
| COC(=O)C(NC(C)=O)(Nc1nc2c(s1)CCCC2)C(F)(F)F (stereo unspecified) | -25.1 | – |

| SMILES | activity change, negative = growth inhibition [%] | Potency |
| --- | --- | --- |
| CC(=O)NC(=S)Nc1ccc(NC(=O)c2cccnc2)cc1 | 7.62 | – |
| CN(Cc1ccccc1)S(=O)(=O)c1ccc(F)c(C(=O)Nc2cccc(Cl)c2Cl)c1 | -21.5 | – |
| O=C(O)C(c1cccs1)C1(O)CCCCC1 (stereo unspecified) | -1.75 | – |
| FC(F)(F)c1nnc2sc(-c3ccco3)nn12 | 15.9 | – |
| CCSc1sc(CC)cc1C=O | -5.26 | – |
| CCc1nnc(NS(=O)(=O)c2ccc(NC(=S)NC(=O)c3cccs3)cc2)s1 | -17.6 | – |
| NCC(=O)c1cccc2ccc[n+]([O-])c12 | -0.678 | – |
| COc1ccc(-n2ccn(CC(=O)Nc3ccc(C)c(C)c3)c(=O)c2=O)cc1OC | 8.27 | – |
| CCc1[nH]nc(C(=O)N2CCCC(CO)(Cc3ccc(F)cc3F)C2)c1C (stereo unspecified) | -24.1 | – |
| Cc1ccc(C)n1-c1nnc(N2CCC(C(=O)NCc3ccc(F)cc3)CC2)s1 | – | 23.1 µM (active) |
| Cc1cc(C)nc(NC2=NCC(=O)N2c2ccc(Cl)cc2)n1 | -7.59 | – |
| CC(C)c1nc(CNC(=O)CC2C(=O)NCCN2Cc2cccc(F)c2F)cs1 (stereo unspecified) | -8.46 | – |
| COc1ccc(NC(=O)CCC(=O)Nc2nnc(C3CCCCC3)s2)cc1 | -8.09 | – |
| Cc1cc(=O)oc(C)c1C(=O)Nc1cnc2ccccc2c1 | -21.1 | – |
| CCOC(=O)c1cc2ccccc2nc1C | -9.4 | – |
| CCOCCCNC(=O)c1ccc(CS(=O)(=O)c2cccc(C(F)(F)F)c2)o1 | 6.63 | – |
| Cc1c(C(=O)N(Cc2ccccc2)Cc2cccnc2)cnn1-c1ccc(F)cc1 | -12.2 | – |
| CC(Sc1nncn1C)C(=O)Nc1ccccc1-c1ccccc1 (stereo unspecified) | -0.357 | – |
| Cc1cccc2cc(C#N)c(N3CCCC3)nc12 | -7.84 | – |

| SMILES | activity change, negative = growth inhibition [%] | Potency |
| --- | --- | --- |
| CCC1([N+](=O)[O-])COC(c2ccc(C)cc2)OC1 (stereo unspecified) | -3.79 | – |
| O=C1C(=O)N(CC2COc3ccccc3O2)c2ccccc21 (stereo unspecified) | – | 1.46 µM (active) |
| C=CCN1CCN(C(=O)CCCc2ccccc2)CC1 | 3.73 | – |
| CCOC(=O)c1cc2cc3ccccc3cc2oc1=O | 3.19 | – |
| Cc1ccc(F)c(NC(=O)CCOc2ccccc2C)c1 | -6.79 | – |
| O=C(CSc1nnc(-c2c[nH]c3ccccc23)o1)c1ccccc1 | -10.2 | – |
| NS(=O)(=O)c1ccc(NC(=O)CSc2nnc3c(n2)[nH]c2ccccc23)cc1 | -0.0777 | – |
| CCCc1nn2c(=O)cc(COC(=O)c3ccc(NC(=O)COc4ccc(F)cc4)cc3)nc2s1 | -22.2 | – |
| Cn1nccc1C(=O)NC1CCCc2c1cnn2-c1ccc(F)cc1F (stereo unspecified) | – | 1.64 µM (active) |
| Cc1cc(C)nc(Nc2cc([N+](=O)[O-])ccc2C)n1 | -12.5 | – |
| COc1ccccc1N1CCN(CCN2C(=O)c3ccccc3C(C)(C)C2=O)CC1 | – | 26.6 µM (active) and 23.1 µM (active) |
| COC(=O)c1ccccc1NC(=O)c1ccc(COc2ccccc2Cl)o1 | -23.7 | – |
| Cc1ccccc1C1=N/C(=C/c2cccnc2)C(=O)O1 | – | inactive |
| O=C(c1cccc([N+](=O)[O-])c1)N1CCN(C(=O)c2ccco2)CC1 | -8.93 | – |
| Cc1ccc2nc(Nc3ccccc3)cc(C)c2c1 | – | 10.3 µM (active) |
| Nc1nnnn1/N=C/c1cccs1 | -11.8 | – |
| Cc1cc(S(=O)(=O)Nc2ccc(C(=O)NCC(c3ccco3)N3CCCC3)cc2)ccc1F (stereo unspecified) | -1.96 | – |
| Cc1c(Cl)cccc1NC(=O)CSc1ccc(-c2cccnc2)nn1 | -20.6 | – |

Reference: PubChem BioAssay AID686978 (National Center for Advancing Translational Sciences (NCATS), 2013)
